Assay outcomes: PubChem BioAssay, National Center for Advancing Translational Sciences (NCATS)
TDP1 cell CPT: qHTS for Inhibitors of human tyrosyl-DNA phosphodiesterase 1 (TDP1): qHTS in cells in presence of CPT; chicken DT40 Tdp1-/-;hTDP1 cells + 20 nM CPT, ATP luminescence, 48 h; Potency, µM (highest dose often 46.2 µM), for the others: top-dose activity change, negative = growth inhibition, usual class: inhibitors; 12% of 420,000 active; note: % is set by controls: 0 for no effect and ±100 for the full control effect; nearly all actives have a fitted effect of over 55% in size
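Chicken DT40 Tdp1-/- cells stably complemented with human TDP1 were seeded at 400 cells/well in medium containing 20 nM camptothecin, exposed to pin-transferred compounds, and grown at 37 °C for at least 48 hr. Viability was read as ATP luminescence.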
S2 tox: Viability Counterscreen for Primary qHTS for Inhibitors of ATXN expression. 0.49% of 400,000 active. AID 651635, 2014. S2 cells (HEK-293 line with an ATXN2-luciferase reporter) viability, CellTiter-Fluor protease fluorescence, 24 h. Potency, µM (highest dose often 56.7 µM), actives largely listed as cytotoxic; note: nearly all actives have a fitted effect of over 40% in size
HepG2 viability: qHTS for Inhibitors of TGF-b: Cytotox Counterscreen; HepG2 CAGA-GFP viability, ATP luminescence, 18 h; Potency, µM (series often up to 46.1 µM), for the others: at the top dose activity change, negative = cytotoxicity, actives largely listed as cytotoxic; 0.76% of 410,000 active
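HepG2 CAGA-GFP cells (1000/well, DMEM with 1% FBS) received compound, then TGF-beta at 500 pg/mL final, and were incubated 18 hours at 37 degrees C. Viability was read by CellTiter-Glo luminescence. Media-only wells were set as complete cell-killing and DMSO as no toxicity.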
ATXN2 expr inh: Primary qHTS for Inhibitors of ATXN expression; HEK-293 ATXN2-luciferase reporter, luminescence, 24 h; Potency, µM (titrated, usually from 57 µM), for inactives: at the top dose activity change, negative = inhibition, usual class: inhibitors; 0.72% of 360,000 active; AID 1745845, 2022; note: % is set by controls: 0 for no effect and ±100 for the full control effect; nearly all actives have a fitted effect of over 55% in size
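qHTS (up to 57 uM final) was run with 24 h compound exposure of reporter cells at 37 °C. Each well was multiplexed: SteadyGlo luminescence measured ATXN2-luciferase expression after a fluorogenic Gly-Phe-AFC viability readout (25 uM final).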
TDP1 cell noCPT: qHTS for Inhibitors of human tyrosyl-DNA phosphodiesterase 1 (TDP1): qHTS in cells in absence of CPT; DT40 Tdp1-/- hTDP1 cells, no CPT, ATP luminescence, 48 h; Potency, µM (series often up to 46.2 µM), without a hit: at the highest dose activity change, negative = growth inhibition, actives largely listed as inhibitors; 15% of 420,000 active; AID 686978, 2013; note: % is set by controls: 0 for no effect and ±100 for the full control effect; nearly all actives have a fitted effect of over 55% in size
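Growth of hTDP1-complemented DT40 Tdp1-knockout cells is measured by ATP luminescence after at least 48 hr compound exposure at 37 °C, with DMSO substituting for the 20 nM CPT used in the parallel screen.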
TGFb SMAD3 inh: qHTS for Inhibitors of TGF-b | HepG2 CAGA-GFP TGF-b/SMAD3 reporter, GFP fluorescence, 18 h; TGF-beta stimulated, 500 pg/mL final | AID 588855, 2011 | Potency, µM (top dose mostly 46.1 µM), for inactives: at the highest dose activity, negative = inhibition, actives largely listed as inhibitors | 1.2% of 410,000 active; note: % is set by controls: 0 for no effect and ±100 for the full control effect; nearly all actives have a fitted effect of over 65% in size
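Using HEPG2 CAGA-GFP reporter cells at 1000 cells/well, we pinned test compounds, stimulated with recombinant TGF-beta (500 pg/mL final) and measured total well GFP after 18 h.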
Starred values were filed as active, the others as inactive; i = inactive; ? = inconclusive; nt = no result given; ! = repeats disagree. In the library only some 17% were active in any assay of this set; here they are far more common. Calls come from the whole dose curve; as a rule, active = well fitted curve in the direction sought with a large enough effect; inconclusive = small, poorly fitted or top-dose-only effect, or another doubt; inactive = no such curve, though single readings can be large; an effect the other way counts as inactive or inconclusive. Potency is the fitted concentration of half-maximal effect.

SMILES	TDP1 cell CPT	S2 tox	HepG2 viability	ATXN2 expr inh	TDP1 cell noCPT	TGFb SMAD3 inh
CCC1CCCCN1C(=O)CSc1nnc(-c2cccc(Cl)c2)o1 (centres undefined)	26µM*	i	-11%	15%	23µM*	-3%
Cc1ccc(S(=O)(=O)N2CCN(c3nc(-c4cnccn4)nc4ccccc34)CC2)cc1	?	nt	nt	nt	18µM*	nt
CCOC(=O)C1(CCOc2ccccc2)CCN(Cc2ccc(O)c(OCC)c2)CC1	-41%	i	-34%	-24%	?	-7%
Cc1ccc2c(c1)C(=O)C(=O)N2CC(=O)Nc1ccccc1NC(=O)c1ccccn1	5.2µM*	i	-8%	0%	5.8µM*	?
CC(c1ccco1)N(C(=O)c1ccc(F)cc1)c1ccccn1 (centres undefined)	-10%	i	9%	-1%	?	-12%
COc1ccc(C(C)NC(=O)c2cccc([N+](=O)[O-])c2)cc1OC (centres undefined)	-4%	?	15%	-7%	0%	7%
O=C(c1ccc(=O)n(Cc2ccccc2)n1)N1CCN(C/C=C/c2ccccc2)CC1	18µM*	i	-53%	-19%	?	?
Cc1cccc([C@@H]2CN(C)CCc3c2cc(O)c(O)c3Cl)c1	-66%	nt	nt	nt	?	nt
COC(=O)c1ccccc1NC(=O)CCS(=O)(=O)c1nc(-c2ccc3c(c2)OCO3)cc(C(F)(F)F)n1	2.9µM*	nt	-30%	nt	3.3µM*	0%
Cc1cccc(NC(=O)CN(c2ccc(F)cc2)S(C)(=O)=O)c1	-3%	i	-1%	nt	?	-2%
C=CCN1CC(=O)N2C(c3ccccc3)c3[nH]c4ccccc4c3C[C@H]2C1=O (some centres undefined)	?	i	-5%	nt	18µM*	-16%
CCC(=O)NC(=S)Nc1ccc(NC(=O)COc2ccc([N+](=O)[O-])cc2)cc1	?	i	-26%	nt	23µM*	?
CC(=O)Nc1ccc(CNc2nc3cc(-c4ccsc4)sc3c(=O)n2C)cc1	-24%	i	-17%	12%	?	?
CCc1nc2c(OCCOc3ccc(F)cc3)cccn2c1N(C)C(=O)c1ccc(OC)cc1	?	i	-11%	?	?	-4%
Cc1cc2c(cc1C)C(c1cccc(F)c1)CC(=O)N2 (centres undefined)	?	?	-3%	nt	16µM*	-26%
Cn1c(/C=N/Nc2nc3ccccc3[nH]2)nc2ccccc21	?	i	-24%	53%	29µM*	?
O=C(Nc1nc2ccc(F)cc2s1)c1nc(S(=O)(=O)Cc2ccccc2)ncc1Cl	2.3µM*	14µM*	-116%	?	2.3µM*	?
COc1ccc2oc(C(=O)NN3C(C)CCCC3C)c(C)c2c1 (centres undefined)	?	i	9%	-3%	?	1%
CC1(C)OC(=O)C2(Cc3ccc(Br)cc3N3CCCCC32)C(=O)O1 (centres undefined)	-17%	nt	-5%	nt	-13%	-7%
O=C(NC1CCCc2ccccc21)c1n[nH]c(=O)c2ccccc12 (centres undefined)	?	i	-24%	-25%	6.5µM*	-25%
Cc1nc2sc(C(c3ccco3)N3CCN(c4ccccc4)CC3)c(O)n2n1 (centres undefined)	?	i	9%	17%	-28%	-2%
O=C(Nc1ccc(C(F)(F)F)cc1)C1CCN(S(=O)(=O)c2ccc(N3CCCC3=O)cc2)CC1	2.6µM*	i	0%	nt	?	?
O=C(NCc1nc2ccccc2[nH]1)C1=C[C@H](C2CCCCC2)C[C@H](OCc2ccc(CO)cc2)O1	12µM*	?	-40%	?	16µM*	?
CC(C)CN(C(=O)COC(=O)c1ccc2c(c1)OCO2)c1c(N)n(Cc2ccccc2)c(=O)[nH]c1=O	-17%	i	-17%	-18%	-19%	2%
O=C(Cn1c(=O)n(-c2cccc(Cl)c2)c(=O)c2sc3ccccc3c21)NC1CCCCC1	23µM*	i	-1%	-4%	?	-11%
SMILES	TDP1 cell CPT	S2 tox	HepG2 viability	ATXN2 expr inh	TDP1 cell noCPT	TGFb SMAD3 inh
COc1cc(C=C2C(=O)OC(c3ccccc3)OC2=O)cc(Br)c1O (centres undefined)	?	i	17%	0%	23µM*	5%
Cc1cc(C)cc(NC(=O)CCc2nnc3n(CC(C)C)c(=O)c4ccccc4n23)c1	-19%	nt	-4%	nt	-24%	-7%
COc1cc(NC(=O)CCc2c(C)nc3c(-c4ccc(F)cc4)c(C)nn3c2C)cc(OC)c1OC	5.2µM*	i	-5%	-11%	6.5µM*	-1%
Cc1ccc(N2CCN(C(=O)N3CCCC3)CC2)cc1C	21µM*	nt	-9%	nt	8%	19%
CC(=O)n1cc([C@@H]2C=C(C(=O)NCc3ccccc3)O[C@H](OCCCCO)C2)c2ccccc21	?	i	-10%	-15%	18µM*	-29%
O=C(c1ccc(Cl)c(S(=O)(=O)NCc2cccnc2)c1)N1CCCC1	?	i	-2%	nt	2.9µM*	0%
CCc1ccc(Cn2nnc(C(=O)Nc3ccc(C)cc3)c2N)cc1	-6%	i	-42%	-2%	2%	-17%
CCOC(=O)COc1ccc(C)cc1C(=O)c1ccn2nc(-c3ccc(F)cc3)cc2n1	16µM*	i	7%	0%	21µM*	-5%
COc1ccc(-n2c(SCc3ccccc3F)nc3c([nH]c4ccccc43)c2=O)cc1OC	26µM*	i	-23%	-3%	16µM*	?
C#Cc1ccc(NC(=O)C2(C)CCN2C(=O)Cc2ccc(C(C)(C)C)cc2)cc1 (centres undefined)	21µM*	?	-20%	0%	?	-30%
COC(=O)[C@]12CCCCC=C1N(Cc1ccc(Cl)cc1Cl)C(=O)[C@H](CC(=O)N1CCCCC1)C2	?	?	nt	?	18µM*	nt
Cc1cc(C(C)(C)C)oc1C(=O)OCC(=O)NC1CCCCC1	?	i	-10%	-1%	?	2%
